# From PubChem BioAssay
# Calls of active or inactive are those of the source.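 How the source made its calls: active means compounds whose cell count with miR-34 switched on is under 0.7 times the count with it off; inactive means the rest.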 Peptide text beside a SMILES is read from it. * marks the point of attachment. CH2Cl = ClC*
# Assay: viability loss with induced miR-34 in A549 – imaging, A549 dox-inducible miR-34, nuclei and caspase counts, primary screen (AID 1347080); further: test concentration not given here
# Conditions: A549 miR-34 inducible, Hoechst nuclei count, 48 h; stronger effect = lower value
row,SMILES,fold change
1,N[C@H]1C[C@@H]1c1ccccc1,0.858 (inactive)
2,C=C1[C@@H](C)[C@H]2[C@H](Cc3ccccc3)NC(=O)[C@]23OC(=O)/C=C/[C@H](O)CCC[C@@H](C)C/C=C/[C@H]3[C@@H]1O,1.14 (inactive)
3,N#CC(C#N)=NNc1ccc(OC(F)(F)F)cc1,1.05 (inactive)
4,C/C1=C/C(=O)O[C@@H]2C[C@@H](CC[C@H](C)/C=C\CC1)O[C@@](O)([C@@H]1CSC(=O)N1)C2,1.2 (inactive)
5,CCCC[C@@H](C)[C@@H](OC(=O)C[C@@H](CC(=O)O)C(=O)O)[C@H](C[C@@H](C)C[C@H](O)CCCC[C@@H](O)C[C@H](O)[C@H](C)N)OC(=O)C[C@H](CC(=O)O)C(=O)O,0.911 (inactive)
6,Clc1ccc(C2CC3CCC2N3)cn1 (stereo unspecified),0.945 (inactive)
7,C[C@H](N)C(=O)N[C@@H](C)C(=O)N[C@@H](Cc1ccccc1)C(=O)CCl (H-Ala-Ala-Phe-CH2Cl),0.806 (inactive)
8,COC[C@H]1OC(=O)c2coc3c2[C@@]1(C)C1=C(C3=O)[C@@H]2CCC(=O)[C@@]2(C)C[C@H]1OC(C)=O,0.997 (inactive)
9,CC1OC(O[C@H]2C[C@@H](O)[C@]3(CO)[C@H]4[C@H](O)C[C@]5(C)[C@@H](C6=CC(=O)OC6)CC[C@]5(O)[C@@H]4CC[C@]3(O)C2)C(O)C(O)C1O (stereo partly specified),0.802 (inactive)
10,CC(C)(O)[C@H]1O[C@H]2CC[C@@]3(C)[C@@](O)(CC[C@H]4Cc5c([nH]c6ccccc56)[C@@]43C)C2=CC1=O,1.09 (inactive)
11,CCCCCCC(C)(C)c1cc(OC)c2c(c1)OC(C)(C)[C@@H]1CC=C(C)C[C@@H]21,1.09 (inactive)
